# From PubChem BioAssay (Tox21)
# Calls of active or inactive are those of the source. The call rests on the fitted dose curve; in most records, active means well fitted curve in the direction sought with a large enough effect in the repeat runs; inconclusive means weak or mixed curves; inactive means flat fitted curve, though single readings scatter.
# Assay: qHTS assay to test for compound auto fluorescence at 460 nm (blue) in HepG2 cells (AID 720687)
# Details: autofluorescence 405/460 nm, 1 h; series mostly up to 91.3 µM; fluorescence, % of fluorescent control: at the top concentration
# Text: U.S. Tox21 Program National Center for Advancing Translational Sciences [NCATS] NIH Chemical Genomics Center [NCGC] U.S. Environmental Protection Agency [EPA] National Institutes of Environmental Health Sciences [NIEHS] National Toxicology Program [NTP] U.S. Food and Drug Administration [FDA] Tox21 Assay Overview: Compound auto fluorescence often interferes with screening of the compound library against various biological targets and signaling pathways. Some of these compounds may have fluorophoric properties. Such properties may interfere with the assay outputs resulting in false positives and/or negatives. To decrease such complications and ensure the compound activities are relevant in terms of biological response, the Tox21 10K compound library was screened for auto fluorescence. From the fluorophores used as reporter signals in our screening assays, the auto fluorescence equivalencies of compounds against three fluorophores have been evaluated: Triamterene, Fluorescein and Rose Bengal sodium for blue, green and red fluorescence, respectively. The fluorescence intensities were measured using Excitation/Emission wavelengths at 405/460nm, 485/535nm and 540/590nm for blue, green and red labels, respectively. This assay includes the blue fluorescence data.
# Tox21 Assay Protocol Summary: 2,000 HepG2 cells in 5 uL of culture medium (MEM containing 10% FBS) per well were dispensed into black wall/clear bottom 1536-well plates using a Multidrop Combi Dispenser (ThermoFisher Scientific, Waltham, MA). The assay plates were incubated overnight at 37 C to allow cell attachment to the well bottom, followed by the transfer of 23 nL compound or DMSO vehicle by a pintool work station (Kalypsys , San Diego, CA). After the assay plates were incubated for 1 hr at 37 C and 5% CO2, fluorescence intensities in the assay plates were measured by an Envision (PerkinElmer, Shelton, CT) plate reader using three labels for measuring blue, green and red fluorescence at […] 460, 535 and 590 nm respectively.
# On the % scale 0 is the no-effect control and ±100 the full control effect.
SMILES,"fluorescence, % of fluorescent control",outcome
COc1ncc(F)c2nc(S(=O)(=O)Nc3c(F)cccc3F)nn12,-0.153% (inactive),–
CC(C)(C)NCC(O)c1cc(Cl)c(N)c(Cl)c1 (stereo not given),0.277% [at 46 µM] (inactive),–
CCCCc1ccc(O)cc1,0.178% (inactive),–
N#CCNCC#N,0.0226% (inactive),–
O=C(N[C@H]1CN2CCC1CC2)c1cc2ccoc2cn1,0.046% (inactive),–
CC1CCC(=O)O1 (stereo not given),0.0995% (inactive),–
CN1CCN(C(=O)O[C@H]2c3nccnc3C(=O)N2c2ccc(Cl)cn2)CC1,-0.134% [at 46 µM] (inactive),–
N#CC(O)c1ccccc1 (stereo not given),-0.0232% (inactive),–
COC(=O)C1=CCCN(C)C1,-0.0509% [at 46 µM] (inactive),–
C[C@@H]1CN(C2CCC(C#N)(c3ccc(F)cc3)CC2)CC[C@]1(C(=O)O)c1ccccc1 (stereo not given in full),-0.0325% [at 18.6 µM] (inactive),–
c1coc(-c2nc3ccccc3[nH]2)c1,1.12% (inactive),–
Cc1cc(C)c(C(=O)P(=O)(C(=O)c2c(C)cc(C)cc2C)c2ccccc2)c(C)c1,0.0222% (inactive),–
NC(=S)C(N)=S,-0.116% (inactive),–
Cc1ncc2n1-c1ccc(Cl)cc1C(c1ccccc1F)=NC2,-0.261% [at 46 µM] (inactive),–
c1cc[c]([Hg][c]2ccccc2)cc1,-0.0088% (inactive),–
CC(Oc1ccc(Oc2ncc(C(F)(F)F)cc2Cl)cc1)C(=O)O (stereo not given),0.0095% (inactive),–
CC(CCc1ccccc1)NC(C)C(O)c1ccc(O)cc1 (stereo not given),-0.0291% [at 46 µM] (inactive),–
O=S(=O)(O)C(F)(F)C(F)(F)C(F)(F)C(F)(F)C(F)(F)C(F)(F)F,0.0043% (inactive),–
CC(N)=S,-0.0588% (inactive),–
COC(=O)c1ccccc1S(=O)(=O)NC(=O)N(C)c1nc(C)nc(OC)n1,-0.0118% [at 95.7 µM] (inactive),–

SMILES,"fluorescence, % of fluorescent control",outcome
Nc1cc2c3c(c1)C(c1ccccc1)=N[C@@H](NC(=O)c1cccnc1)C(=O)N3CC2,1.41% (inactive),–
Cc1nc(N)nc(N)n1,0.0144% [at 95.7 µM] (inactive),–
ClCCOCOCCCl,0.0095% [at 95.7 µM] (inactive),–
CCS(=O)(=O)CCSP(=O)(OC)OC,0.0051% (inactive),–
CN1C(=S)CN=C(c2ccccc2)c2cc(Cl)ccc21,0.0093% [at 46 µM] (inactive),–
CC(COc1ccc(Oc2ccccc2)cc1)Oc1ccccn1 (stereo not given),0.0095% (inactive),–
N#CCBr,0.0045% [at 95.7 µM] (inactive),–
[As]#[In],-0.456% (inactive),–
[O]=[Cd],–,inactive
CCN(CC)C(C)C(=O)c1ccccc1 (stereo not given),0.0158% [at 46 µM] (inactive),–
CCc1cc2c(s1)-n1c(C)nnc1CN=C2c1ccccc1Cl,0.0099% [at 46 µM] (inactive),–
COc1cccc2c1cc([N+](=O)[O-])c1c(C(=O)O)cc3c(c12)OCO3,-0.0736% (inactive),–
CC(=O)C(Cl)Cl,-0.076% [at 95.7 µM] (inactive),–
C=C(C)CN(CC)c1c([N+](=O)[O-])cc(C(F)(F)F)cc1[N+](=O)[O-],-0.11% (inactive),–
O=CNC(N1CCN(C(NC=O)C(Cl)(Cl)Cl)CC1)C(Cl)(Cl)Cl (stereo not given),0.15% (inactive),–
Nc1ccccc1Cl,-0.0311% (inactive),–
N#Cc1c(Cl)cccc1Cl,-0.0015% (inactive),–
COC(=O)c1ccccc1S(=O)(=O)NC(=O)Nc1nc(C)cc(C)n1,0.0026% (inactive),–
CN/C(=N\[N+](=O)[O-])NCC1CCOC1 (stereo not given),0.0031% (inactive),–
O=C(Oc1ccc(Br)cc1)N1CCN2CCC1CC2,0.0033% (inactive),–
